The whole screen tested about 66,000 compounds, of which about 960 (1.5%) showed an effect of 50% or more. For the sample, strong results were picked, then their nearest neighbours and some compounds at random.
System: Trypanosoma brucei
Assay: Trypanosoma brucei 72 hour study
Format: functional, organism-based
Set-up: scale not given: in the data most compounds retested in dose-response had high values

CN(C)CC1CN(C(=O)CCc2ccccc2)Cc2nccn2C1.O=C(O)C(F)(F)F (stereo not given)
Percent Effect (30 µM, 30.03 µM): -27.78%

O=C1O[C@@H]2CN(Cc3ccncc3)C[C@@H]2N1CCCN1CCOCC1
Percent Effect (30 µM, 30.03 µM): -21.02%

O=C1O[C@@H]2CN(CCc3ccccc3)C[C@@H]2N1CCCN1CCOCC1
Percent Effect (30 µM, 30.03 µM): -26.55%

O=C1O[C@@H]2CN(Cc3ccccc3)C[C@@H]2N1CCCN1CCOCC1
Percent Effect (30 µM, 30.03 µM): 65.91%

CC(C)CC(=O)N1CC[C@@H]2[C@H](CC1)N(Cc1cccnc1)CCS2(=O)=O.O=C(O)C(F)(F)F.O=C(O)C(F)(F)F
Percent Effect (30.3 µM, […]): -39.88%

Cc1cccc(CN(Cc2ccccn2)Cc2ncc(C(C)(C)C)o2)c1
Percent Effect (30.3 µM, […]): 99.39%

CCN(Cc1cccc(Cl)c1)Cc1ncc(C(C)(C)C)o1
Percent Effect (30.3 µM, […]): -76.17%

Cc1cccc(CN(Cc2ccccn2)S(=O)(=O)N(C)C)c1
Percent Effect (30.3 µM, […]): 5.656%

Cc1ccc(SCCN(C)C(=O)c2cn([C@H]3CC[C@@H](N)CC3)nn2)cc1
Percent Effect (30.3 µM, […]): -119%

CCN(CCSc1ccccc1)C(=O)c1cn([C@H]2CC[C@@H](N)CC2)nn1
Percent Effect (30.3 µM, […]): -71.42%

Cc1ccc(SCCCNC(=O)c2cn([C@H]3CC[C@@H](N)CC3)nn2)cc1
Percent Effect (30.3 µM, […]): 59.21%

CC(C)c1nc(CN2CCCCC2Cn2cncn2)cs1 (stereo not given)
Percent Effect (30.3 µM, […]): 7.247% | Percent Effect (10 mM, 10 mM as filed; unlikely as a test dose): -40.32%

CC(C)c1nc(CN2CCCCC2)cs1
Percent Effect (30 µM, 30.03 µM): 11.44%

CC(=O)Nc1nc(CN2CCCCC2Cn2cccn2)cs1 (stereo not given)
Percent Effect (30 µM, 30.03 µM): 16.1%

CN(C)C(=O)Cc1nc(CN2CCCCC2Cn2cccn2)cs1 (stereo not given)
Percent Effect (30 µM, 30.03 µM): -14.9%

CN(C)C(=O)Cc1nc(CN2CCCC2Cn2cccn2)cs1 (stereo not given)
Percent Effect (30.3 µM, […]): -75.86%

CCCc1nc(CN2CCCC2Cn2cccn2)cs1 (stereo not given)
Percent Effect (30.3 µM, […]): 100.2%

CC(=O)Nc1nc(CN2CCCC2Cn2cncn2)cs1 (stereo not given)
Percent Effect (30 µM, 30.03 µM): 3.686%

CN(C)C(=O)Cc1nc(CN2CCCCC2Cn2cncn2)cs1 (stereo not given)
Percent Effect (30.3 µM, […]): -54.68%

CCCc1nc(CN2CCCCC2Cn2cncn2)cs1 (stereo not given)
Percent Effect (30.3 µM, […]): 101.4% | Percent Effect (10 mM, 10 mM as filed; unlikely as a test dose): -40.08%

CCCc1nc(CN2CCCC2Cn2cncn2)cs1 (stereo not given)
Percent Effect (30 µM, 30.03 µM): 2.721%

CC(=O)Nc1nc(CN2CCCC2Cn2cccn2)cs1 (stereo not given)
Percent Effect (30.3 µM, […]): 98.13%

CC(C)c1nc(CN2CCCC2CN2CCCC2)cs1 (stereo not given)
Percent Effect (30.3 µM, […]): 99.84%

CN(C)Cc1nc(-n2cnc(C(=O)NCC3CC3)c2)n2ccccc12
Percent Effect (30.3 µM, […]): -8.964%

CN1C(=O)CC(C(=O)O)C12CCN(c1ccc3ccccc3n1)CC2 (stereo not given)
Percent Effect (30 µM, 30.03 µM): -0.482%

COc1ccc(CC(=O)N2CC(=O)NCC(C)(C)C2)cc1
Percent Effect (30.3 µM, […]): -15.32%

O=C(NC[C@@H]1C[C@@H]2CN(C(=O)CO)C[C@H]2O1)c1ccsc1
Percent Effect (30.3 µM, […]): -12.73%

Cc1nn(C)c(C)c1S(=O)(=O)N1CC[C@@H]2O[C@@H](C)C[C@H]2C1.O=C(O)C(F)(F)F
Percent Effect (30.3 µM, […]): 5.348%

CN(C)CCN1C(=O)CCC12CCCN(C(=O)C1CC=CC1)CC2.O=C(O)C(F)(F)F (stereo not given)
Percent Effect (30.3 µM, […]): 14.28%

OCc1csc(N2CCCC(COc3cccc(F)c3)C2)n1 (stereo not given)
Percent Effect (30 µM, 30.03 µM): -13.56%

COc1ccc(OCC2CCCN(c3nc(CO)cs3)C2)cc1 (stereo not given)
Percent Effect (30 µM, 30.03 µM): 85.11%

Cc1ccc(OCC2CCCN(c3nc(CO)cs3)C2)cc1 (stereo not given)
Percent Effect (30 µM, 30.03 µM): 49.4%

Cc1nc2cc(-c3nccn3C)nn2c(N2CCCC(O)C2)c1C.Cl (stereo not given)
Percent Effect (30.3 µM, […]): -11.86%

Cc1nc2cc(-c3nccn3C)nn2c(N2CCCC(CO)C2)c1C (stereo not given)
Percent Effect (30.3 µM, […]): 21.68%

CCc1c(C)nc2cc(-c3nccn3C)nn2c1N1CCCC(CO)C1 (stereo not given)
Percent Effect (30.3 µM, […]): 50.14%

Cc1ccc(CN2CCOC3(COCCN(CCN(C)C)C3)C2)o1.O=C(O)C(F)(F)F.O=C(O)C(F)(F)F.O=C(O)C(F)(F)F (stereo not given)
Percent Effect (30 µM, 30.03 µM): 20.44%

OC(CNC1CCOCC1)c1cccc(OCc2ccccc2)c1 (stereo not given)
Percent Effect (30 µM, 30.03 µM): -36.97%

OC(CNC1CCSCC1)c1cccc(OCc2ccccc2)c1 (stereo not given)
Percent Effect (30 µM, 30.03 µM): -20.69%
